TRb SRC2 PPI: inhibitors of human thyroid hormone receptor beta-SRC2 interaction. P10828. TRbeta-SRC2 peptide binding, fluorescence polarization; receptor liganded with 1 µM T3. Potency, µM (doses to about 106 µM), for inactives: at the top dose activity change, negative = inhibition, most hits filed as inhibitors. 280,000 tested, 0.065% active. AID 1469;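 also: plate controls were bound peptide for no effect and peptide without receptor for full effect; nearly all actives have a fitted effect of over 50% in size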
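TRb LBD 0.6 uM + Texas Red SRC2 peptide 20 nM, 1 uM T3, Tris buffer w/ 5% DMSO; compound pinned, 5 h RT; FP read ex 555/em 632; normalized to unbound and bound controls.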
Tau fluor counter: counter-screen for tau fibril formation inhibitors; 280,000 tested, 0.93% active; Potency, µM (highest dose often 57.7 µM), for inactives: at the top dose activity change, negative = decrease; AID 1463; tau K18 P301L Alexa594 fluorescence, heparin fibrillization; also: nearly all actives have a fitted effect of over 55% in size
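Human K18 P301L tau (15 uM unlabeled plus 0.24 uM Alexa 594-labeled, final) in 100 mM sodium acetate pH 7 was mixed with compound and 20 uM heparin and incubated 6 hr at 37 C.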
TR SRC2 fluor cs: alters Texas Red total fluorescence, flagging assay interference; TRb/SRC2 Texas Red total fluorescence interference; Potency, µM (doses to about 106 µM), inactives show top-dose fluorescence change, negative = quenching; 280,000 tested, 0.29% active; AID 1479; active = well fitted curve in either direction with a large enough effect; inconclusive = small, poorly fitted or top-dose-only effect
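Human TRβ ligand-binding domain (0.6 uM) and Texas Red SRC2 peptide (20 nM) in Tris buffer with 1 uM T3 and 5% DMSO were incubated with pinned compound for 5 hr at ambient temperature. Total fluorescence was computed as S + 2P (555/632 nm).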
Tau fibril FP: tau fibrillization inhibition (FP). K18 P301L tau heparin fibrillization, Alexa594 FP, 6 h. AID 1468. Potency, µM (doses to about 57.7 µM), without a hit: at the top dose activity, negative = inhibition, actives largely listed as inhibitors. P10636. 280,000 tested, 0.39% active; also: nearly all actives have a fitted effect of over 55% in size
Target sequence (P10636 561-689 P618L limits assumed): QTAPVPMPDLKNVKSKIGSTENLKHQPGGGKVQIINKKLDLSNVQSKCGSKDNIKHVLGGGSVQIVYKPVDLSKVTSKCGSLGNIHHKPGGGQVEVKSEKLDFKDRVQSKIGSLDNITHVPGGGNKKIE
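K18 P301L tau (15 uM unlabeled/0.24 uM Alexa 594-labeled, final) + compound + heparin 20 uM final; 100 mM NaOAc pH 7; 6 hr 37 C; ThT 30 uM final added, 1 hr RT; FP ex 555/em 632 nm.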
KDM4E inh: inhibitors of human JMJD2E histone demethylase. B2RXH2. JMJD2E catalytic domain, FDH-coupled NADH fluorescence (FDH is formaldehyde dehydrogenase). 230,000 tested, 1.6% active. Potency, µM (doses to about 57.1 µM), inactives show top-dose activity change, negative = inhibition, actives largely listed as inhibitors; active = well fitted inhibition curve with a large enough effect, not every such curve was filed as active; inconclusive = small, poorly fitted or top-dose-only effect, or another doubt; inactive = no such curve, though single readings can be large or run the other way;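 also: 0% = wells with enzyme and -100% = buffer wells without enzyme; nearly all actives have a fitted effect of over 50% in size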
Target sequence (B2RXH2 1-337 limits assumed): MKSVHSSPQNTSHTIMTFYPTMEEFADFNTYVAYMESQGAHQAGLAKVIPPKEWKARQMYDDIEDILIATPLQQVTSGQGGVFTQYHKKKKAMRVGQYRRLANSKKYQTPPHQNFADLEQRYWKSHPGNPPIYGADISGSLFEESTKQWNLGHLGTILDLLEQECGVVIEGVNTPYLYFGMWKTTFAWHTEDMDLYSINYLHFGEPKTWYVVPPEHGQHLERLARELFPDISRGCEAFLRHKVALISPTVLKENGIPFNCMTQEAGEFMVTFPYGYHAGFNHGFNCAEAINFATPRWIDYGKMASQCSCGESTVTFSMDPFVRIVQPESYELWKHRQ
Tau fibril ThT: blocks human tau fibril formation measured by thioflavin T | P10636 | 270,000 tested, 2.1% active | recombinant tau K18 P301L (four-repeat tau fragment), heparin-induced fibrillization, ThT fluorescence | Potency, µM (series often up to 57.4 µM), for inactives: at the top dose activity, negative = inhibition, actives largely listed as inhibitors; also: nearly all actives have a fitted effect of over 55% in size
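Tau K18 P301L fragment (15 uM unlabeled plus 0.24 uM Alexa 594-labeled) in 100 mM sodium acetate pH 7 with compound, fibrillization induced by 20 uM heparin for 6 hr at 37 C. Thioflavin T (30 uM) added, fluorescence read after 1 hr (ex 450, em 510 nm).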
* = called active by the depositor; [ ] = dose if it differs, or a comment. Compounds with a hit are over-represented: about 3.5% of the library has one in this group of screens. Unless noted, calls follow the shape of the dose curve; as a rule, active = well fitted curve in the direction sought with a large enough effect; inconclusive = small, poorly fitted or top-dose-only effect, or another doubt; inactive = no such curve, though single readings can be large; an effect the other way counts as inactive or inconclusive. Unless noted, % is scaled to controls: 0 for no effect and ±100 for the full control effect; potency is read from the fitted curve at half-maximal effect.

For Cc1ccc(-n2[nH]c(C)c(C=Nc3cc(C)ccn3)c2=O)cc1 the results were TRb SRC2 PPI -11%, Tau fluor counter -14%, TR SRC2 fluor cs 1%, Tau fibril FP -3%, KDM4E inh inconclusive and Tau fibril ThT inconclusive.
For CC(=O)OC1C(N2CCCCC2)c2c(ccc(/C=C/C(=O)N3CCCCC3)c2O)OC1(C)C (configuration not stated) the results were TRb SRC2 PPI -3%, Tau fluor counter -3%, TR SRC2 fluor cs 0%, Tau fibril FP -1%, KDM4E inh 7.1µM* and Tau fibril ThT -10%.
For Cc1cc(N=Nc2ccccc2)c(NCC(O)C(O)C(O)CO)cc1C (configuration not stated) the results were TRb SRC2 PPI 6%, Tau fluor counter inconclusive, TR SRC2 fluor cs -3%, Tau fibril FP 16%, KDM4E inh -12% and Tau fibril ThT 14µM*.
`CCNC(=S)N(CCc1c(C)[nH]c2ccc(C)cc12)Cc1cccs1` gave TRb SRC2 PPI 6%, Tau fluor counter 14µM*[quencher], TR SRC2 fluor cs -3%, Tau fibril FP inconclusive, KDM4E inh -6% and Tau fibril ThT inconclusive.
For O=C(NCCc1c[nH]c2ccccc12)c1cc2sccc2n1Cc1ccccc1 the results were TRb SRC2 PPI 2%, Tau fluor counter 8.9µM*[quencher], TR SRC2 fluor cs 1%, Tau fibril FP -7%, KDM4E inh -1% and Tau fibril ThT -18%.
For CN(C)c1ccc(CNc2nc(-c3ccco3)nn2C(=O)c2cccc([N+](=O)[O-])c2)cc1 the results were TRb SRC2 PPI -3%, Tau fluor counter 13µM*[quencher], TR SRC2 fluor cs 3%, Tau fibril FP 9% and Tau fibril ThT inconclusive.
For O=C1NN(c2ccc(F)cc2)C(=O)/C1=C/c1cccs1 the results were TRb SRC2 PPI 2%, Tau fluor counter -23%, TR SRC2 fluor cs -3%, Tau fibril FP -6%, KDM4E inh -1% and Tau fibril ThT inconclusive.
For Nn1cnnc1N/N=C/c1ccc(Cl)c([N+](=O)[O-])c1 the results were TRb SRC2 PPI 7%, Tau fluor counter -26%, TR SRC2 fluor cs 0%, Tau fibril FP inconclusive, KDM4E inh -80% and Tau fibril ThT 25µM*.
COc1ccc(NC(=O)C2C3CC/C=C\CCC32)cc1 (configuration not stated) was read as TRb SRC2 PPI 6%, Tau fluor counter 0%, TR SRC2 fluor cs -1%, Tau fibril FP -1%, KDM4E inh 4% and Tau fibril ThT -1%.
Cc1nc2ccc(-c3nc4ccc(N)cc4[nH]3)cc2[nH]1 was read as TRb SRC2 PPI 7%[53 µM], Tau fluor counter inconclusive, TR SRC2 fluor cs -5%[53 µM], Tau fibril FP 5%, KDM4E inh inconclusive and Tau fibril ThT 16µM*.
For Cc1nc(Nc2nc3ccccc3o2)nc(C)c1C(=O)Nc1ccc(F)cc1 the results were TRb SRC2 PPI 6%[53 µM], Tau fluor counter -15%, TR SRC2 fluor cs -2%[53 µM], Tau fibril FP -7%, KDM4E inh -4% and Tau fibril ThT inconclusive.
CCOc1ccc(NC(=O)c2c(NC(=O)c3ccccc3Br)sc3c2CCC(C)C3)cc1 (configuration not stated) was read as TRb SRC2 PPI -9%, Tau fluor counter -23%, TR SRC2 fluor cs -54%, Tau fibril FP inconclusive and Tau fibril ThT 14µM*.
Cc1ccc2cc(C(c3nnnn3Cc3ccccc3)N3CCc4ccccc43)c(=O)[nH]c2c1 (configuration not stated) was read as TRb SRC2 PPI -1%, Tau fluor counter -26%, TR SRC2 fluor cs 2%, Tau fibril FP -1%, KDM4E inh -16% and Tau fibril ThT inconclusive.
CC1(OC(=O)CCc2ccccc2)C(=O)C=C2C=C(C3CC3)OC=C2C1=O (configuration not stated) was read as TRb SRC2 PPI 5%, Tau fluor counter -15%, TR SRC2 fluor cs 3%, Tau fibril FP inconclusive, KDM4E inh 0% and Tau fibril ThT inconclusive.
`O=C(c1ccc(Cl)cc1)c1ccc(CN2C(=O)c3ccccc3C2=O)o1` gave TRb SRC2 PPI 5%, Tau fluor counter -25%, TR SRC2 fluor cs 0%, Tau fibril FP 1%, KDM4E inh 3% and Tau fibril ThT -17%.
CC1=CCC2C(=O)N(CCc3c[nH]c4ccccc34)C(=O)C2C1 (configuration not stated) was read as TRb SRC2 PPI -2%, Tau fluor counter -25%, TR SRC2 fluor cs -4%, Tau fibril FP 4%, KDM4E inh -5% and Tau fibril ThT -20%.
`O=C(Nc1csc([N+](=O)[O-])c1)Nc1ccccc1Cl` gave TRb SRC2 PPI 5%, Tau fluor counter 25µM*[quencher], TR SRC2 fluor cs -2%, Tau fibril FP 0% and KDM4E inh 6%.
C=CCOc1cccc(/C=C2\C(=O)N(Cc3ccc(C)cc3)C(C)=C2C(=O)OC)c1 was read as TRb SRC2 PPI -7%, Tau fluor counter -17%, TR SRC2 fluor cs 0%, Tau fibril FP -13%, KDM4E inh -3% and Tau fibril ThT inconclusive.
O=C1CCCc2cc(S(=O)(=O)NCC3CCC(C(=O)Nc4ccccc4F)CC3)ccc2N1 (configuration not stated) was read as TRb SRC2 PPI 7%, Tau fluor counter -7%, TR SRC2 fluor cs -2%, Tau fibril FP -6% and Tau fibril ThT 0%.
For NCCSSCCN the results were TRb SRC2 PPI -3%, Tau fluor counter -19%, TR SRC2 fluor cs -4%, Tau fibril FP inconclusive, KDM4E inh 3% and Tau fibril ThT 14µM*.
`CCOC(=O)c1[nH]c(C)c(CCC(=O)N2CCN(c3ccc(Cl)cc3)CC2)c1C` gave TRb SRC2 PPI -1%, Tau fluor counter -9%, TR SRC2 fluor cs -1%, Tau fibril FP -3% and Tau fibril ThT -3%.
For Cc1nc(SC(C)C(=O)Nc2ccccc2C)cc(-c2ccccc2)n1 (configuration not stated) the results were TRb SRC2 PPI 0%, Tau fluor counter -11%, TR SRC2 fluor cs -5%, Tau fibril FP -3% and Tau fibril ThT -8%.
For CCOc1ccc(NC(=O)Cn2c(=O)n(Cc3ccco3)c(=O)c3ccc(C(=O)NC4CCCC4)cc32)cc1 the results were TRb SRC2 PPI -3%, Tau fluor counter inconclusive, TR SRC2 fluor cs -2%, Tau fibril FP 16µM* and Tau fibril ThT 2%.
For Cc1cc(C)n(-c2nnc(N3CCN(c4ccc(F)cc4)CC3)nn2)n1 the results were TRb SRC2 PPI 3%, Tau fluor counter -24%, TR SRC2 fluor cs -1%, Tau fibril FP 5%, KDM4E inh -3% and Tau fibril ThT 13µM*.

Screening data deposited in PubChem by National Center for Advancing Translational Sciences (NCATS).
